Reference: PubChem BioAssay (NCI)
This is part of a sample that, as a whole, favours compounds with a hit. Of some 83,000 tested, about 20% had one in any assay.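 Treatment: one concentration, 48 hours, 96-well format. Scoring: percent growth, with anything below 10 considered active.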 Activity calls are given as the source filed them.

Legend:
Experiment in all cases: NCI-60 one-dose screen, 48 h (100 = growth as untreated, 0 = no growth, -100 = all killed)
Details in all cases: 10 µM unless noted
MOLT-4 leukemia = tested on: MOLT-4 leukemia
SR leukemia = tested on: SR leukemia
RPMI-8226 leukemia = tested on: RPMI-8226 leukemia
OVCAR-8 ovarian = tested on: OVCAR-8 ovarian
OVCAR-5 ovarian = tested on: OVCAR-5 ovarian
OVCAR-4 ovarian = tested on: OVCAR-4 ovarian
SK-OV-3 ovarian = tested on: SK-OV-3 ovarian
IGROV1 ovarian = tested on: IGROV1 ovarian
OVCAR-3 ovarian = tested on: OVCAR-3 ovarian
NCI/ADR-RES ovarian = tested on: NCI/ADR-RES ovarian
T-47D breast = tested on: T-47D breast
BT-549 breast = tested on: BT-549 breast
SW-620 colon = tested on: SW-620 colon
MCF7 breast = tested on: MCF7 breast
HCT-116 colon = tested on: HCT-116 colon
KM12 colon = tested on: KM12 colon
MDA-MB-435 melanoma = tested on: MDA-MB-435 melanoma
HCC-2998 colon = tested on: HCC-2998 colon
HS 578T breast = tested on: HS 578T breast

Measured: growth

C[N+]12CCC34C5=CC(=O)C(=O)C=C5[N+]5(C)C(=O)CC6OCC=C(C1)C(CC32)C6C45 (stereo unspecified)
inactive: MOLT-4 leukemia 102% | SR leukemia 92% | RPMI-8226 leukemia 102% | OVCAR-8 ovarian 99.5% | OVCAR-5 ovarian 106% | OVCAR-4 ovarian 101% | SK-OV-3 ovarian 99.9% | IGROV1 ovarian 96.9% | OVCAR-3 ovarian 103% | NCI/ADR-RES ovarian 114% | T-47D breast 107% | BT-549 breast 127% | SW-620 colon 111% | MCF7 breast 95.7% | HCT-116 colon 114% | KM12 colon 104%

CC[C@H](C)[C@H](NC(=O)CN(C)C)C(=O)N(C)[C@H](C[C@@H](OC(C)=O)c1nc(C(=O)NC23CC(C(=O)OC)(C2)C3)cs1)C(C)C
active: OVCAR-3 ovarian -47.2% | MDA-MB-435 melanoma -38.9% | HCT-116 colon 4.85%
inactive: MOLT-4 leukemia 12.3% | SR leukemia 17.8% | RPMI-8226 leukemia 18.8% | OVCAR-8 ovarian 19.1% | OVCAR-5 ovarian 71.9% | OVCAR-4 ovarian 47.9% | SK-OV-3 ovarian 32.6% | IGROV1 ovarian 33% | NCI/ADR-RES ovarian 77.8% | T-47D breast 50.4% | BT-549 breast 14.2% | SW-620 colon 30.9% | MCF7 breast 17.9% | HCC-2998 colon 20.4% | KM12 colon 11.4%

Cc1cc[c-]cc1.Fc1c[c-]c(-c2ccccn2)c(F)c1.[Pt+2].c1ccc([PH+](c2ccccc2)c2ccccn2)cc1
inactive: MOLT-4 leukemia 26% | SR leukemia 42.5% | RPMI-8226 leukemia 15.9% | OVCAR-8 ovarian 34% | OVCAR-5 ovarian 63.9% | OVCAR-4 ovarian 57.1% | SK-OV-3 ovarian 91.7% | IGROV1 ovarian 53.2% | OVCAR-3 ovarian 46.1% | HS 578T breast 39.1% | BT-549 breast 63.2% | MDA-MB-435 melanoma 39.3% | SW-620 colon 45.6% | MCF7 breast 38.9% | HCT-116 colon 35% | HCC-2998 colon 83.2% | KM12 colon 52.4%

CO/N=C1\CC[C@]2(C)[C@H]3CC[C@]4(C)C(=O)CC[C@H]4[C@@H]3C[C@@H]3SC(N)=N[C@@]32C1
inactive: MOLT-4 leukemia 86.1% | SR leukemia 71.8% | RPMI-8226 leukemia 93.2% | OVCAR-8 ovarian 105% | OVCAR-5 ovarian 105% | OVCAR-4 ovarian 90.9% | SK-OV-3 ovarian 122% | IGROV1 ovarian 101% | OVCAR-3 ovarian 85.5% | NCI/ADR-RES ovarian 99.6% | T-47D breast 84.4% | BT-549 breast 106% | MDA-MB-435 melanoma 91.5% | MCF7 breast 89.1% | HCT-116 colon 87.2% | HCC-2998 colon 103% | KM12 colon 97.7%

C[C@]12CCC3[C@@H](C[C@@H]4SC(Nc5ccccc5)=N[C@@]45CC(=O)CC[C@]35C)[C@@H]1CCC2=O (stereo partly specified)
active: MOLT-4 leukemia -5.8% | SR leukemia -5.37% | RPMI-8226 leukemia -14.8% | OVCAR-8 ovarian -5.35% | IGROV1 ovarian -11.3% | OVCAR-3 ovarian -9.98% | NCI/ADR-RES ovarian 9.86% | T-47D breast -27.4% | BT-549 breast -19.9% | SW-620 colon -17.9% | HCT-116 colon -85.5%
inactive: OVCAR-5 ovarian 31.2% | OVCAR-4 ovarian 31.7% | SK-OV-3 ovarian 56.9% | MCF7 breast 15.4% | KM12 colon 23.2%

Oc1cc(Cl)ccc1Oc1ccc(Cl)cc1Cl
active: MOLT-4 leukemia 5.71% | SR leukemia 3.21% | RPMI-8226 leukemia 9.47% | OVCAR-3 ovarian 6.75% | NCI/ADR-RES ovarian 7.74% | BT-549 breast 8.8% | HCT-116 colon 6.58%
inactive: OVCAR-8 ovarian 10.7% | OVCAR-5 ovarian 86.2% | OVCAR-4 ovarian 29.9% | SK-OV-3 ovarian 89.2% | IGROV1 ovarian 52.4% | T-47D breast 17.9% | MDA-MB-435 melanoma 15.1% | SW-620 colon 21% | MCF7 breast 19.3% | HCC-2998 colon 105% | KM12 colon 21.9%

Cc1cc2c(cc1-c1ccnc(/C=C/C(=O)O)c1)C(C)(C)CCC2(C)C
inactive: MOLT-4 leukemia 91.9% | SR leukemia 77.9% | RPMI-8226 leukemia 41.4% | OVCAR-8 ovarian 79% | OVCAR-5 ovarian 100% | OVCAR-4 ovarian 104% | SK-OV-3 ovarian 98.1% | IGROV1 ovarian 100% | OVCAR-3 ovarian 82.8% | NCI/ADR-RES ovarian 87.8% | T-47D breast 92.4% | BT-549 breast 64.5% | MDA-MB-435 melanoma 92.5% | SW-620 colon 95.9% | MCF7 breast 56% | HCT-116 colon 75.1% | HCC-2998 colon 103% | KM12 colon 86.3%

O=C/C=C/c1ccco1
inactive: MOLT-4 leukemia 98.9% | SR leukemia 99.4% | RPMI-8226 leukemia 102% | OVCAR-8 ovarian 100% | OVCAR-5 ovarian 101% | OVCAR-4 ovarian 105% | SK-OV-3 ovarian 96.1% | IGROV1 ovarian 106% | OVCAR-3 ovarian 110% | NCI/ADR-RES ovarian 109% | T-47D breast 107% | BT-549 breast 104% | SW-620 colon 104% | MCF7 breast 96% | HCT-116 colon 90% | KM12 colon 97.6%
